The whole screen tested about 300,000 compounds, of which about 5,200 (1.7%) were called active.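 The calls were made as follows: active = mean replicate activation of at least 50% with a set share of replicates each reaching 50%; inconclusive = only one of those two conditions met; inactive = mean below 50% and too few replicates reaching it.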 The sample as a whole holds a higher share of actives than the screen did.
experiment: HSF-1 response element luciferase induction – NIH3T3-HGL cells, MG132 stress, luminescence, single point, primary screen (AID 504408); settings: NIH3T3-HGL HSF-1 luciferase reporter, MG132, 8 h; at 9 µM; active compounds read high; 100% = twice DMSO control signal;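 also: 0% = median of the neutral control wells and 100% = twice that signal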

Compound	activation
CC(=O)NC(Cc1c[nH]c2ccccc12)C(=O)NCCc1ccccc1 (stereo unspecified)	-11.2% (inactive)
CS(=O)(=O)N(Cc1ccc(Cl)cc1)c1ccc(C(=O)NCCSCc2ccco2)cc1	71.5% (active)
C=CCN1C(=O)C(Cc2ccc(OCC)cc2)SC1=Nc1ccc(C(=O)O)cc1 (stereo unspecified)	58.5% (active)
CCOc1ccc(/C=C/C(=O)OCC(=O)c2ccccc2OC)cc1OC	1.42% (inactive)
C=CCOc1ccc(/C=C2/C(=O)ON=C2C)cc1OCC	-6.38% (inactive)
COc1ccc(S(=O)(=O)NCC(c2ccco2)N2CCOCC2)cc1 (stereo unspecified)	-18.5% (inactive)
S=C(c1ccccc1)N1CCCC1	0.831% (inactive)
Cc1ccc(Cc2nc(-c3cccc(C)c3)no2)cc1	17.5% (inactive)
O=C(OCc1ccc(-c2ccccc2)cc1)c1cccc(O)c1	6.99% (inactive)
CC(=O)Nc1ccc(N2C(=O)C3C4C=CC(CC4)C3C2=O)cc1 (stereo unspecified)	6.25% (inactive)
CCCCN(C(=O)CSCC(=O)Nc1ccc(OC)cc1)c1c(N)n(CCC)c(=O)[nH]c1=O	-4.27% (inactive)
O=C(NCc1ccccc1Cl)C(=O)NCC1CCCN1S(=O)(=O)c1cccs1 (stereo unspecified)	4.38% (inactive)
CC(Oc1cccc(Cl)c1)C(=O)Nc1ccc(S(=O)(=O)Nc2ncccn2)cc1 (stereo unspecified)	-4.25% (inactive)
CC(=O)c1c(C)oc2ccc(NS(=O)(=O)c3ccccc3)cc12	18.1% (inactive)
Cc1ccc(SCCC(=O)OCC(=O)Nc2ncc(Cl)cc2Cl)cc1	1.1% (inactive)
CCOc1ccc(NC(=O)CN(C)C(=O)COc2cccc(CC)c2)cc1OCC	-14.1% (inactive)
O=C1CCCC(O)=C1C=NCCc1ccccc1	21% (inactive)
COC(=O)c1ccc(SCc2ccccc2)nc1	18.6% (inactive)
Cc1ccc(-c2cc(C(=O)N/N=C/C=C/c3ccco3)c3ccccc3n2)cc1C	-41.2% (inactive)
COc1cccc(N2CC(C(=O)NCc3n[nH]c(=O)c4ccccc34)CC2=O)c1 (stereo unspecified)	8.81% (inactive)
CCn1c2ccc(F)cc2c2nnc(SCCN3CCOCC3)nc21	-5.84% (inactive)
CCOC(=O)c1c(NC(=O)C2CC=CCC2C(=O)O)sc(C)c1CC (stereo unspecified)	-15% (inactive)
COc1ccccc1-n1ccnc(SCC(=O)NC2CCCCC2)c1=O	-0.123% (inactive)

Compound	activation
CC(=O)CC[C@@H](C)O[C@@H]1OC(C)[C@H](O)CC1O (stereo partly specified)	-8.11% (inactive)
O=C(O)CCCCc1nc2ccccc2s1	13% (inactive)
O=C(/C=C/c1ccc(Cl)cc1)Nc1ccc(Br)cn1	6.81% (inactive)
C=CCNC(=O)C1CC2c3ccccc3C1c1ccccc12 (stereo unspecified)	0.377% (inactive)
O=C(CN1C(=O)NC2(CCCC2)C1=O)OCCOc1ccc(F)cc1	3.21% (inactive)
CCOc1ccc(N/C=C/C(=O)c2ccccc2)cc1	23.5% (inactive)
CC1(C)CC(N2CCN(C(c3ccccc3)c3ccccc3)CC2)=CC(=[N+]2CCCCC2)C1	59.1% (active)
COc1ccc(C2CC(c3cccs3)=NN2C(=O)CCC(=O)O)cc1OC (stereo unspecified)	-17.8% (inactive)
O=C(c1ccncc1)N1CCN(S(=O)(=O)c2cccc([N+](=O)[O-])c2)CC1	4.99% (inactive)
Cc1nc2ccccc2cc1C(=O)N/N=C/c1ccc([N+](=O)[O-])cc1	10.7% (inactive)
CCc1nnc(NS(=O)(=O)c2ccc(NC(=O)c3cccc(OC(F)(F)C(F)F)c3)cc2)s1	-15.3% (inactive)
O=C(COC(=O)c1ccc([N+](=O)[O-])cc1Cl)NC(=O)c1ccccc1	-8.14% (inactive)
O=C(CNC(=O)c1ccccc1Br)NCCSc1ccc(Br)cc1	8.99% (inactive)
Cc1ccc(O)c(CNc2nc3ccccc3n2C)c1	6.25% (inactive)
Cc1ccc(C(=O)/C=C/c2c(C)nn(-c3ccccc3)c2Cl)cc1	42.3% (inactive)
Cc1nn2cc(-c3ccc(Cl)cc3)cnc2c1Br	58.7% (active)
NC(=O)NC(=O)C(OC(=O)CCNS(=O)(=O)c1ccccc1)c1ccccc1 (stereo unspecified)	18.2% (inactive)
Cc1ccc(NC(=O)c2cccs2)cc1S(=O)(=O)N(C)C	-11.9% (inactive)
C=CCN1C(=O)C(Cc2cccc(Cl)c2)S/C1=N/N=C/c1ccco1 (stereo unspecified)	23.1% (inactive)
CCN(CC(=O)Nc1ccc(NC(C)=O)cc1)C(=O)C1CC(=O)N(Cc2ccc(C)cc2)C1 (stereo unspecified)	3.94% (inactive)
CC(=O)c1ccc(S(=O)(=O)NC2CC(=O)N(c3ccc4c(c3)OCCO4)C2)cc1 (stereo unspecified)	8.08% (inactive)
CNC(=O)c1ccc(NC(=O)c2cccc(C(F)(F)F)c2)cc1	9.95% (inactive)
Cn1cccc1C(=O)OCC(=O)c1ccc(Br)s1	-97.9% (inactive)

Compound	activation
O=C1CN(c2nc(-c3ccccc3)c3cc(Br)ccc3n2)c2ccccc2N1	-21.4% (inactive)
COC(=O)CNC(c1ccccc1Cl)c1cc(Br)ccc1NC(=O)CCN1CCOCC1 (stereo unspecified)	57.8% (active)
CCN(C(=O)COC(=O)c1sccc1C)c1c(N)n(Cc2ccccc2)c(=O)[nH]c1=O	-3.51% (inactive)
O=C(COC(=O)c1ccccn1)NNC(=O)c1ccc([N+](=O)[O-])cc1	5.44% (inactive)
Cc1cc(C)c2c(NC(=O)C3CC3)nn(C)c2n1	56.3% (active)
O=C(O)c1cc(Cl)c(Cl)cc1C(=O)Nc1cccc2ncccc12	56.4% (active)
CC(=O)c1sc(N/N=C/c2ccc(C(C)C)cc2)nc1C	59.6% (active)
CCSc1nnc(-c2cc3c(s2)-c2ccccc2CC3)o1	51.8% (active)
CCc1ccccc1N1C(=O)C2C3CC(=O)C(c4ccccc43)C2C1=O (stereo unspecified)	-0.868% (inactive)
COc1ccc(-c2cc(C(F)(F)F)nc(S(C)(=O)=O)n2)cc1OC	236% (active)
Cc1ccc(N2CCN(c3ccc([N+](=O)[O-])cn3)CC2)c(C)c1	14% (inactive)
COc1ccc(N2CCN(C(=O)COC(=O)c3cccc(S(=O)(=O)Nc4ccccc4OC)c3)CC2)cc1	5.51% (inactive)
O=C(COc1ccccc1Cl)Nc1ccccc1C(=O)NC1CC1	-14.4% (inactive)
CCOC(=O)C1=C(CN2CCc3ccccc32)NC(=O)NC1c1cc(C)ccc1C (stereo unspecified)	15.2% (inactive)
COC(=O)c1c(C)[nH]c(C(=O)/C=C/c2ccc(Cl)cc2)c1C	75.6% (active)
Nc1c(-c2ccccc2)nnn1Cc1ccccc1	17.5% (inactive)
COc1cccc(C(=O)Nc2ccc(N3CCN(C(=O)c4ccco4)CC3)cc2)c1	-17.6% (inactive)
CCCCOC(=O)c1[nH]c(C)c(C(=O)OC)c1C	52.3% (active)
CCOC(=O)c1cccc(NC(=O)CCOc2ccccc2)c1	9.76% (inactive)
Cc1ccc(Cn2c(C)nc3c(c2=O)c2nc4ccccc4nc2n3Cc2ccco2)cc1	100% (active)
O=C(c1ccc(F)cc1)N1CCC(C(=O)N2CCN(S(=O)(=O)c3ccccc3Br)CC2)CC1	-3.27% (inactive)
O=C(NCCc1ccccc1)c1ccc2c(c1)N(Cc1ccccc1)CCS2	82.5% (active)
O=C1CCCN2N=C(SCC(=O)Nc3ccc(Br)cc3)SC2=N1	112% (active)

Compound	activation
COc1cccc(Nc2nc(N)c([N+](=O)[O-])c(NCc3ccco3)n2)c1	27.8% (inactive)
CSc1nc2ccc(NC(=O)c3c(F)cccc3F)cc2s1	59.4% (active)
COC(=O)c1c(C)[nH]c(C(=O)NCCc2ccc(S(N)(=O)=O)cc2)c1C	22.1% (inactive)
Cc1ccc(S(=O)(=O)NCCC(=O)NNC(=O)C2COc3ccccc3O2)cc1 (stereo unspecified)	5.45% (inactive)
O=C(COC(=O)c1cnccn1)Nc1ccc(Cl)cc1C(F)(F)F	-12.3% (inactive)
Clc1ccc(COn2c(-c3ccc(Cl)cc3Cl)nc3ncccc32)cc1	-4.74% (inactive)
COc1ccc(C2=NN(C(=O)CCC(=O)O)C(c3cccs3)C2)cc1OC (stereo unspecified)	-7.93% (inactive)
O=C1CN(C(=O)COc2c(Cl)cccc2Cl)c2ccccc2N1	-79.7% (inactive)
CCc1ccc(CNC(=O)CCc2nc(-c3cccs3)no2)cc1	3.43% (inactive)
COc1ccc(-c2csc(NC3OC(=O)c4ccccc43)n2)cc1 (stereo unspecified)	20.2% (inactive)
COc1ccccc1OCCCCCCN1CCN(C)CC1	-3.8% (inactive)
Cc1cc(C(=O)N2CCN(c3ccccn3)CC2)c(C)o1	62.2% (active)
O=C(Nc1cccc2ncccc12)C(Cl)(Cl)Cl	-66% (inactive)
CNc1nc(Nc2ccc(C)c(Cl)c2)nc(N)c1[N+](=O)[O-]	76.4% (active)
Cc1ccc(NC(=O)C(C)OC(=O)Cc2c[nH]c3ccccc23)cc1S(=O)(=O)N1CCOCC1 (stereo unspecified)	13% (inactive)
CCOc1ccc(S(=O)(=O)N2CCC(C(=O)OCc3ccc(OC)cc3)CC2)cc1	10.2% (inactive)
Cc1ccc2nc(SCC(=O)N3CCN(c4ccccc4)CC3)nc(=O)n2c1	-13.7% (inactive)
COc1ccc2oc(=O)c(C(=O)N3CCCC3)cc2c1	6.28% (inactive)
O=C(Nc1ncccc1O)c1ccc(S(=O)(=O)N2CCCC2)cc1	2.49% (inactive)
CCn1c2ccccc2c2cc(NC(=O)CNC)ccc21	-4.5% (inactive)
O=C(CNC(=O)c1cccnc1)N/N=C/c1cccnc1	-3.13% (inactive)
Cc1ccc(O)c(NC(=O)c2cc(-c3ccco3)on2)c1	113% (active)

From PubChem BioAssay AID504408 (Broad Institute, 2011)
